This is a sample that favours compounds with a hit; in the whole collection about 7.3% have one here.
HCV inhibitor = qHTS Assay for Inhibitors of Hepatitis C Virus (HCV) | 340,000 compounds, 3.4% hits | Huh7.5.1 HCVcc-Cre infection, luciferase reporter, 44 h | Potency, µM (highest dose often 41.8 µM), hits mostly inhibitors | AID 651820, 2012
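Reporter virus HCVcc-Cre (~0.5 moi) infects cells exposed to compound; seeding density 1,000 cells/well with 4 h settling beforehand. Luminescence, 15 sec read, taken 44 h post-infection following a 15 min RT substrate incubation.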
AmpC no deterg = qHTS Inhibitors of AmpC Beta-Lactamase (assay without detergent). AmpC nitrocefin hydrolysis, absorbance 480 nm, 0.0001% Triton. P00811. Potency, µM (doses to about 57.1 µM), actives largely listed as inhibitors. 330,000 compounds, 0.52% hits. AID 485341, 2010; note: nearly all actives have a fitted effect of over 20% in size
Target sequence (P00811 whole entry, looked up): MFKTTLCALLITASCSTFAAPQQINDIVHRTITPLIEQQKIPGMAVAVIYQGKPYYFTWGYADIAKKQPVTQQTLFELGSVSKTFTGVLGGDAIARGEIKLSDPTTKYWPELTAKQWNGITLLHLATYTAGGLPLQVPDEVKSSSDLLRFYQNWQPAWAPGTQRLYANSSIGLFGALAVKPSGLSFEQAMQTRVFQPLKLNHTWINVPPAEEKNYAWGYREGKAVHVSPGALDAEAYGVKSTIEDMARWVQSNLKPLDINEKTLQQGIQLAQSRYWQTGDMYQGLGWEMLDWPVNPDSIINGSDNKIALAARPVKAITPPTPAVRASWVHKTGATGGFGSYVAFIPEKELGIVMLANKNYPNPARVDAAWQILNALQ
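AmpC (5.3 nM in the dispensed reagent) in 20 mM phosphate pH 7.0 with 0.01% (detergent screen) or 0.0001% Triton X-100 was preincubated with compounds for 15 min at room temperature. Nitrocefin was then added from an 800 uM solution, and hydrolysis was followed at 480 nm.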
HCMV antiviral = qHTS Assay for inhibitors of the human cytomegalovirus (HCMV). 410,000 compounds, 4.5% hits. HFF cells, HCMV-luciferase reporter, 72 h; hits give low values. activity change, negative = inhibition, % at 57.5 µM; in the data active = activity change below about -60%; inconclusive = no clear call, values can overlap the other calls; inactive = above about -39%
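Inhibition of viral replication was scored as loss of reporter luminescence in HFFs infected with HCMV-luciferase (MOI 1 PFU/cell) for 72 h; compounds tested at 2 doses, normalized to buffer and Salinomycin controls.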
AmpC detergent = qHTS Inhibitors of AmpC Beta-Lactamase (assay with detergent); P00811; AmpC hydrolysis of nitrocefin, absorbance 480 nm, 0.01% Triton; Potency, µM (highest dose often 114 µM), usual class: inhibitors; 370,000 compounds, 0.041% hits; AID 485294, 2010; note: nearly all actives have a fitted effect of over 25% in size
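20 mM phosphate pH 7.0 + 0.01% (detergent screen) or 0.0001% Triton X-100; 5.3 nM AmpC reagent; cpd preinc 15 min RT; nitrocefin (800 uM stock) to start; A480 q20 s × 4 min; Activity was normalised to no-enzyme and no-compound control wells.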
FMDV antiviral = High Throughput Screening for Foot and Mouth Disease Virus Antivirals; FMDV antiviral cell-based qHTS; Potency, µM (doses to about 57.9 µM), most hits filed as inhibitors; 410,000 compounds, 1.2% hits; AID 1159524, 2015; calls by dose curve; tested in HEK293T cells; note: read-out not given here; nearly all actives have a fitted effect of over 45% in size
Hits are given with their value; - = inactive; ? = inconclusive; . = not tested or not shown; + = active, no number; [ ] = another dose, or the depositor's remark. Unless noted, calls come from the whole dose curve; as a rule, active = well fitted curve in the direction sought with a large enough effect; inconclusive = small, poorly fitted or top-dose-only effect, or another doubt; inactive = no such curve, though single readings can be large; an effect the other way counts as inactive or inconclusive.

SMILES	HCV inhibitor	AmpC no deterg	HCMV antiviral	AmpC detergent	FMDV antiviral
Cc1cc(N2CCN(C)CC2)nc2ccc(NC(=S)N3CCN(c4ccc(F)cc4)CC3)cc12	10µM	-	-	-	-
COc1cc2c3c([nH]c2cc1F)C(=O)NCC3	.	.	-	.	-
CCN(CC)c1ccc(NC(=O)CN2CCN(CC(=O)Nc3ccc(F)cc3)CC2)cc1	?	-	-	-	-
CCOC(=O)CSc1nnc(NC(=O)c2cc([N+](=O)[O-])cc([N+](=O)[O-])c2)s1	-	-	-	?	35µM
Cc1nn(-c2ccccc2)c(N)c1N=Nc1cccc(S(=O)(=O)N2CCOCC2)c1	22.4µM	-	-68.0	-	-
Cc1cc(C(C)(C)C)ccc1OCCN1CCCC1	-	-	-	-	-
O=C(O)/C=C/C(=O)c1ccc2c(c1)CCc1ccccc1-2	13µM	-	-61	-	?
CCCc1c(-c2cccc(Cl)c2)ncn1Cc1cccc(-c2ccccc2)c1	.	.	-	.	-
COc1ccccc1-c1ncn(Cc2cccc(-c3ccccc3)c2)c1-c1cc(C)cc(C)c1	.	.	?	.	-
CC(NC(=O)CSc1ncccn1)c1ccc(Cl)cc1Cl (stereo not drawn)	-	-[11.4 µM]	-	-	-
COc1ccc2sc(-c3ccc(SC)cc3)c(-c3ccc(O)cc3)c2c1	13µM	-	-	.	-
O=C(Cc1nc2ccccc2[nH]1)c1cccc([N+](=O)[O-])c1	11.2µM	-	-	-	-
COc1ccc([C@H]2CC(=O)C=C(c3cc(F)ccc3F)C2)cc1OC	11.2µM	-	-	-	31.6µM
COc1ccc(N(CC(=O)Nc2ccc3c(c2)OCCO3)S(=O)(=O)c2cccc(C)c2)cc1	?	-	-77	-	-
O=C1C2CCCCN2C(=O)N1CCCCN1CCN(c2ccc([N+](=O)[O-])cc2)CC1 (stereo not drawn)	?	-	-	?	20µM
COc1ccc(S(=O)(=O)n2ccc(-c3ccc4c(c3)CCC(C)(C)O4)n2)cc1	-	-	-85	-	-
O=S1(=O)C=C(Sc2ccc(Cl)cc2)c2ccccc2C1Cc1ccc(F)cc1 (stereo not drawn)	.	.	-	.	.
Cc1cc(O)c(C(=O)/C=C/c2cccc([N+](=O)[O-])c2)c(=O)o1	-	14µM	-	-	18µM
CCOC(=O)c1cc(S(=O)(=O)N2CCN(c3cccc(OC)c3)CC2)[nH]n1	.	.	-	-	-
CC(C)OC(=O)c1ccc(NC(=O)CSc2nc(-c3cccs3)cc(C(F)(F)F)n2)cc1	.	.	-	-	-
Cc1cc(-c2ccccc2)c2c(n1)sc1c(O)cc(=O)[nH]c12	-	-	-	-	-
O=C(Nc1cc(Cl)ccc1Cl)c1ccc2c(c1)N(Cc1cccc(Cl)c1)C(=O)c1ccccc1S2=O (stereo not drawn)	.	.	-	-	-
CC(=O)N(Cc1cccnc1)c1nc2c(C)c(C)ccc2s1	.	.	-	-	-
CCOC(=O)c1c(C)oc2nc(C)nc(NCCCN3CCN(c4cccc(C)c4)C(C)C3)c12 (stereo not drawn)	.	.	-	-	-
CCOC(=O)c1c(NC(=O)c2nn(C)cc2[N+](=O)[O-])sc(C)c1C	3.5µM	-	-	-	-
SMILES	HCV inhibitor	AmpC no deterg	HCMV antiviral	AmpC detergent	FMDV antiviral
CCCNC(=O)C1(C)CCCN(Cc2ccccc2Cl)C1 (stereo not drawn)	.	.	-76.8	.	-
COc1ccc2sc(-c3ccccc3OC)c(-c3ccc(SC)cc3)c2c1	.	.	-	.	-
COc1cccc(C2=NC(C)(CC(=O)NCc3cccc(O)c3)ON2C)c1 (stereo not drawn)	.	.	-	.	.
COc1ccc(NC(=O)CCS(=O)(=O)c2ccccc2Cl)cc1S(=O)(=O)Nc1ccc(Cl)cc1	12.6µM	-	-	-	-
Cc1cnc(SCc2ccccn2)nc1C1CCCN(C(=O)c2scc3c2CCCC3)C1 (stereo not drawn)	.	.	.	.	15.8µM
NC(=O)c1ccsc1NC(=O)COC(=O)Cc1ccccc1	-	-	-	-	?
Oc1ccc(Br)cc1-c1nc2cnccn2c1NC1CCCCC1	?	-	?	-	.
COc1ccc(S(=O)(=O)N(CC(=O)Nc2ccc(S(=O)(=O)N3CCOCC3)cc2)c2ccccc2)cc1	5.6µM	-	-85	-	-
